Compound activity as filed in PubChem.
aSyn UTR act – Activators via SNCA 5'UTR binding, MLPCN | alpha-synuclein 5'UTR reporter, activators screen | activity score, % (tested at 7.5 µM), hits read low | 300,000 compounds, 7.1% hits; in the data active = activity score below about -60%
* marks the source's active call; other numbers are inactive results. Not all results are given here.

SMILES	aSyn UTR act
COC(=O)c1sc(NC(=S)NC(=O)c2ccccc2)nc1C	-198*
Cc1c(-c2nc(-c3cccnc3)no2)cccc1[N+](=O)[O-]	-81*
Cc1cc(C(=O)N/N=C/c2cc(Br)ccc2OC(=O)c2ccc(Br)cc2)n[nH]1	84
O=C(Nc1nc(-c2ccccc2)ns1)c1cccs1	-272*
COC(=O)c1c(C)[nH]c(C(=O)/C=C/c2ccc(C)cc2)c1C	-73*
[N-]=[N+]=CC(=O)C(O)(c1ccccc1)C(Cl)c1ccccc1 (stereo not drawn)	47
Nc1ncccc1OCc1ccc(Cl)c(Cl)c1	-149*
Cc1c(C(=O)N2CCN(C)CC2)oc2ccc(Br)cc12	-104*
COc1cccc(-c2cc(C(=O)N3CCc4ccccc4C3)[nH]n2)c1	-68*
CCC(=O)Nc1cccc(NC(=S)NC(=O)c2ccccc2)c1	-183*
O=C(NNC(=O)c1cnccn1)c1ccc(Cl)c(Cl)c1	51
CCCC(=O)Nc1ccc(-c2nc3cc(C)ccc3o2)cc1	-149*
COc1cc(OC)cc(C(=O)O/N=C(\N)c2cccc(C)c2)c1	-81*
O=C(Nc1ccc2nc3n(c(=O)c2c1)CCCCC3)c1c(F)ccc([N+](=O)[O-])c1F	85
O=C(Nc1ccc(Cl)cc1)Nc1cccnc1	-66*
Clc1ccsc1-c1ccnc(-n2cccc2)n1	-62*
COc1ccc(S(=O)(=O)N2c3ccc(F)cc3CCC2C)cc1 (stereo not drawn)	112
Cc1c(/C(O)=C2\C(=O)C(=O)N(CCN(C)C)C2c2ccco2)cnn1-c1ccccc1 (stereo not drawn)	-78*
CC(C)(C)C(=O)OCc1nc(-c2ccc(Cl)cc2)cs1	-133*
O=C(c1ccco1)N1CCN(Cc2c(Cl)cccc2Cl)CC1	-85*
CCCn1c(-c2cccc([N+](=O)[O-])c2)nc2c1c(=O)[nH]c(=O)n2Cc1ccccc1	54
CC(C)(C)c1ccc(-c2csc(NNC3=NCCCCC3)n2)cc1	-78*
O=C(/C=C/c1ccco1)Nc1ccc(-c2nc3ccccc3[nH]2)cc1	89
O=C(Nc1nnc(/C=C/c2ccccc2)s1)c1ccco1	-83*
